SMILES strings stand for the structures. Structures can show the parent of a compound that is named as a salt. ± gives the standard deviation of the averaged measurements.

In the assay the test system is E. coli TESEC Alr+ wild-type control. Briefly: growth (OD600 after 10 h); higher = more growth (less inhibition). The note with it: compound 0.1 mM; raw OD600 reference: median of DMSO wells 0.49, cell-free background 0.052. The protocol: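 TESEC Mtb Alr E. coli (ΔaraC ΔtolC ΔentC Δalr ΔdadX, arabinose-inducible Mtb Alr) or the Alr+ wild-type control strain, grown in defined M9-fructose medium without D-alanine in 96-well plates with Prestwick library compounds at 0.1 mM and 1% DMSO. Low Alr induction is 0.1 µM arabinose and high induction is 10 mM arabinose.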
For the molecule `C[C@]12CC[C@H](O)C[C@@H]1CC[C@@H]1[C@@H]2CC[C@]2(C)C(=O)CC[C@@H]12` [Epiandrosterone], the growth came to 0.252 ± 0.013. Next, `Fc1ccc(C(OCCN2CCN(CCCc3ccccc3)CC2)c2ccc(F)cc2)cc1`: 0.04777 ± 0.00025. With `CN(C)C(=O)Oc1cc(OC(=O)N(C)C)cc(C(O)CNC(C)(C)C)c1` (stereo not given) [Bambuterol hydrochloride], the growth is 0.618 ± 0.051. Next, `COc1ccc(OC)c(C(O)C(C)N)c1` (stereo not given) [Methoxamine hydrochloride]: 0.458 ± 0.037; `CC(CCc1ccccc1)NC(C)C(O)c1ccc(O)cc1` (stereo not given) [Nylidrin]: 0.491 ± 0.052; `CC(C)c1c(CN(C)C(C)Cc2ccccc2)n(C)n(-c2ccccc2)c1=O` (stereo not given) [Famprofazone]: 0.443 ± 0.019.

Turning to `CCN(C)C(=O)Oc1cccc([C@H](C)N(C)C)c1` [Rivastigmine], the growth was 0.504 ± 0.066. Next, `CN(C)[C@@H]1C(=O)C(C(N)=O)=C(O)[C@@]2(O)C(=O)C3=C(O)c4c(O)ccc(Cl)c4[C@@](C)(O)[C@H]3C[C@@H]12` [Chlortetracycline hydrochloride]: 0.0491 ± 0.00036; `C[C@]12N[C@H](Cc3ccccc31)c1ccccc12` [Dizocilpine maleate]: 0.54 ± 0.094.

As to `CC(C)(N)Cc1ccccc1` [Phentermine hydrochloride], the growth was 0.603 ± 0.13. In the case of `c1ccc2c(c1)OCC(C1=NCCN1)O2` (stereo not given) [Idazoxan hydrochloride] it was 0.598 ± 0.015; in that of `CC(C)C[C@H](CN)CC(=O)O` [Pregabalin], 0.614 ± 0.019.

`Oc1cc(Cl)ccc1Oc1ccc(Cl)cc1Cl` [Triclosan] gave a growth of 0.0516 ± 0.0015. For the molecule `C[C@H](N)[C@H](O)c1ccc(O)c(O)c1` [Levonordefrin], the growth amounted to 0.465 ± 0.099. In the case of `C=CC[C@]1(O)CC[C@H]2[C@@H]3CCC4=CC(=O)CCC4=C3C=C[C@@]21C` [Altrenogest] it was 0.293 ± 0.0069. Next, `CC[C@@]1(O)C(=O)OCc2c1cc1n(c2=O)Cc2cc3ccccc3nc2-1` [Camptothecine (S,+)]: 0.477 ± 0.033. Next, `CN1[C@@H]2C[C@@H](OC(=O)[C@H](CO)c3ccccc3)C[C@H]1[C@@H]1O[C@@H]12` [Scopolamine hydrochloride]: 0.469 ± 0.026; `CNCC(O)c1ccc(O)cc1` (racemic) [(+,-)-Synephrine]: 0.58 ± 0.057. As for `CCC1=C[C@H]2CN3CCc4c([nH]c5ccccc45)[C@](C(=O)OC)(C2)[C@H]13` [Catharanthine], the growth was found to be 0.4419 ± 0.0012. Turning to `C#C[C@]1(O)CC[C@H]2[C@@H]3CCC4=CC(=O)CCC4=C3C=C[C@@]21CC` [Gestrinone], the growth was 0.287 ± 0.011. The molecule `CNC(C)(C)Cc1ccccc1` [Mephentermine hemisulfate] came in with a growth of 0.48 ± 0.047.

`O=C(CCCN1CCC2(CC1)C(=O)NCN2c1ccccc1)c1ccc(F)cc1` [Spiperone] displayed a growth of 0.509 ± 0.042. In the case of `NCCc1c[nH]c2ccc(O)cc12` [Serotonin hydrochloride] it was 0.475 ± 0.0089; in that of `CNC(=O)Oc1ccc2c(c1)[C@]1(C)CCN(C)[C@@H]1N2C` [Eserine hemisulfate salt], 0.423 ± 0.028.

Molecule `COc1ccc2c(c1)[C@]13CCCC[C@@H]1[C@H](C2)N(C)CC3` [Dextromethorphan hydrobromide monohydrate] yielded a growth of 0.469 ± 0.03. Next, `CC(=O)O[C@H]1C[C@H](O[C@H]2[C@@H](O)C[C@H](O[C@H]3[C@@H](O)C[C@H](O[C@H]4CC[C@@]5(C)[C@H](CC[C@@H]6[C@@H]5C[C@@H](O)[C@]5(C)[C@@H](C7=CC(=O)OC7)CC[C@]65O)C4)O[C@@H]3C)O[C@@H]2C)O[C@H](C)[C@H]1O[C@@H]1O[C@H](CO)[C@@H](O)[C@H](O)[C@H]1O` [Lanatoside C]: 0.528 ± 0.096. Next, `C[N+]1(C)CCOC(O)(c2ccc(-c3ccc(C4(O)C[N+](C)(C)CCO4)cc3)cc2)C1` (stereo not given) [Hemicholinium bromide]: 0.559 ± 0.071; `CCn1cc(C(=O)O)c(=O)c2cc3c(cc21)OCO3` [Oxolinic acid]: 0.0605 ± 0.0014; `CCCN1C[C@H](CSC)C[C@@H]2c3cccc4[nH]cc(c34)C[C@H]21` [Pergolide mesylate]: 0.529 ± 0.017.

As to `C[C@]12CC[C@H](O)C[C@H]1CC[C@@H]1[C@@H]2C[C@@H](O)[C@]2(C)[C@@H](C3=CC(=O)OC3)CC[C@]12O` [Digoxigenin], the growth is 0.491 ± 0.031. In the case of `O=c1[nH]oc2c1CCNC2` [THIP Hydrochloride] it was 0.539 ± 0.087; in that of `C=C1CC[C@@]2(O)[C@H]3Cc4ccc(O)c5c4[C@@]2(CCN3CC2CC2)[C@H]1O5` [Nalmefene hydrochloride], 0.4625 ± 0.0046. In the case of `O[C@@H]1CCCC[C@H]1N1CCC(c2ccccc2)CC1` [L(-)-vesamicol hydrochloride] it was 0.521 ± 0.091; in that of `CN1C[C@H](C(=O)N[C@]2(C)O[C@@]3(O)[C@@H]4CCCN4C(=O)[C@H](Cc4ccccc4)N3C2=O)C[C@@H]2c3cccc4[nH]cc(c34)C[C@H]21` [Dihydroergotamine tartrate], 0.1077 ± 0.001; in that of `CN(C)[C@@H]1C(=O)C(C(N)=O)=C(O)[C@@]2(O)C(=O)C3=C(O)c4c(O)cccc4[C@@](C)(O)[C@H]3C[C@@H]12` [Tetracycline hydrochloride], 0.0518 ± 0.0007. In the case of `Cc1cccc(C)c1NC1=NCCCS1` [Xylazine] it was 0.487 ± 0.05; in that of `CC(=O)OCC(=O)[C@H]1CC[C@H]2[C@@H]3CC[C@H]4C[C@H](O)CC[C@]4(C)[C@H]3C(=O)C[C@]12C` [Alfadolone acetate], 0.474 ± 0.013; in that of `CC(=O)O[C@H]1CC[C@@]2(C)C(=CC[C@@H]3[C@@H]2CC[C@]2(C)C(=O)CC[C@@H]32)C1` [Dehydroisoandosterone 3-acetate], 0.253 ± 0.0042. As to `CC(N)C(O)c1ccccc1` (stereo not given) [Phenylpropanolamine hydrochloride], the growth was determined as 0.527 ± 0.077. In the case of `CO[C@]12C[C@@H](COC(=O)c3cncc(Br)c3)CN(C)[C@@H]1Cc1cn(C)c3cccc2c13` [Nicergoline] it was 0.481 ± 0.049.

(Values after the supplement of paper PMC9262897, “Low-cost anti-mycobacterial drug discovery using engineered E. coli” (Nature Communications, 2022).)
